This is part of a sample that, as a whole, favours compounds with a hit. Of some 79,000 tested, about 15% had one in any assay. Values without a mark were called inactive. The source made the active and inactive calls. Cut-off read from the data, not from the text of the source: active = growth inhibition above about 70%; inactive = the rest.
Legend:
[1] = NCI Yeast Anticancer Drug Screen. Data for the rad50 strain (AID 155);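 note: 0% = growth of vehicle-only cultures of the same strain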; conditions: S. cerevisiae rad50 strain growth inhibition; at 50.0 µM; active compounds read high
Method in brief: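 Readout: growth inhibition relative to vehicle-treated cultures. Compound exposure was carried out in a genetically defined yeast strain deficient in DNA damage repair.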

[2] = NCI Yeast Anticancer Drug Screen. Data for the mec2-1 strain (AID 157); conditions: S. cerevisiae mec2-1 strain, at 50.0 µM, active compounds read high
Method in brief: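 mec2-1 yeast strain, carrying an alteration in DNA damage repair or cell cycle control, was exposed to compounds; growth inhibition was measured relative to vehicle-treated controls.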

[3] = NCI Yeast Anticancer Drug Screen. Data for the sgs1 mgt1 strain (AID 161);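 note: 0% = growth of cultures given vehicle only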; conditions: S. cerevisiae sgs1 mgt1 strain, at 50.0 µM, active compounds read high
Method in brief: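 This yeast growth screen uses a strain with defined DNA-repair lesions; compound-treated growth is compared with vehicle-treated growth.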

[4] = NCI Yeast Anticancer Drug Screen. Data for the cln2 rad14 strain (AID 165);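 note: 0% = growth equal to vehicle treated cultures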; conditions: S. cerevisiae cln2 rad14 strain, at 50.0 µM, active compounds read high
Method in brief: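 Yeast carrying cln2 and rad14 alterations (cell cycle control and DNA damage repair) were exposed to compounds. Growth inhibition was measured against vehicle-treated controls.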

[5] = NCI Yeast Anticancer Drug Screen. Data for the bub3 strain (AID 167); conditions: S. cerevisiae bub3 mutant strain, at 50.0 µM, active compounds read high
Method in brief: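 Readout: yeast growth inhibition, expressed relative to vehicle-only wells. The test organism is a mutant strain from a panel with lesions in DNA repair or checkpoint genes.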

[6] = NCI Yeast Anticancer Drug Screen. Data for the mlh1 rad18 strain (AID 175); conditions: S. cerevisiae mlh1 rad18 strain growth inhibition; at 50.0 µM; active compounds read high
Method in brief: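 Growth inhibition of the yeast strain was measured after compound exposure and expressed relative to vehicle-treated controls. The strain carries defined defects in DNA damage repair.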

| SMILES | growth inhibition [1] | growth inhibition [2] | growth inhibition [3] | growth inhibition [4] | growth inhibition [5] | growth inhibition [6] |
| --- | --- | --- | --- | --- | --- | --- |
| O=C(Nc1ccc(Cl)cc1C(=O)c1ccccc1)c1ccc([N+](=O)[O-])cc1 | -1.4% | -3.1% | -0.5% | -40.1% | 4.2% | 12.8% |
| O=C(NC1CC1)C(Cl)Cl | -0.15% | -25.1% | 5.85% | 11% | -16.4% | -1.15% |
| Cc1ncc([N+](=O)[O-])n1C(C)C(=O)Nc1ccc(N(CCCl)CCCl)cc1 (stereo not drawn) | -6.2% | 10.3% | 3.5% | -2.3% | -4.65% | 13.2% |
| COC(=O)COC1CC[CH-]CC1.[Cl-].[Cl-].[Cl-].[Cl-].[Cl-].[Sb+5].c1ccncc1 | 20.8% | 7.8% | 18.7% | 17.6% | 4.75% | 12.8% |
| COC12C(COC(N)=O)C3=C(C(=O)C(C)=C(N4CC4)C3=O)N1CC1NC12 (stereo not drawn) | 87.7% (active) | 90.3% (active) | 90.9% (active) | 86.3% (active) | 88.8% (active) | 87.2% (active) |
| COP(=O)(OC)O/C(=C(/OP(=O)(OC)OC)c1ccccc1)c1ccccc1 | 35.5% | 14.3% | 0.1% | 24.1% | -1.35% | 25.1% |
| ClCCCN1CCN(CCCl)CC1 | -11.6% | -10.1% | -1.75% | 3.2% | -13.8% | -21.5% |
| O=P(O)(O)CCP(=O)(O)O | -14.5% | 17.9% | -13.4% | 21.8% | -13.7% | -13.7% |
| NS(=O)(=O)c1cccc([As](=O)(O)O)c1 | -11.1% | 10.4% | -12.9% | -3.55% | -13.9% | -3.6% |
| C[C@H](CCC1SC1(C)C)C1CCC2(C)C3=C(CC[C@]12C)[C@@]1(C)CC[C@H](O)C(C)(C)C1CC3 (stereo partly drawn) | 9.85% | -11.2% | -11.2% | -48.8% | -5.2% | 1.9% |
| COc1ccc(CCN)cc1OC | 37.5% | 9.9% | 23% | -82% | -5.05% | -24.2% |
| NC(Cc1ccc(O)c(O)c1)c1ccccc1 (stereo not drawn) | -12.1% | 4.2% | -2.55% | -25.8% | -7.75% | -22.6% |
| CC(Cc1ccc(Cl)cc1Cl)NO (stereo not drawn) | 15.7% | -12.2% | -15.9% | -25.6% | -43.2% | -2.15% |
| O=[As](c1ccccc1)(c1ccccc1)c1ccc(Br)cc1 | 31.1% | 1.25% | 12.2% | 5.1% | 6.2% | 4.7% |
| O=C(O)C(Cc1cnc[nH]1)N1C(=O)c2ccccc2C1=O (stereo not drawn) | -16.6% | -12.9% | -1% | -24.9% | -10% | -8.85% |
| CC(C)C1C=Cc2ccccc21 (stereo not drawn) | 13.8% | 1.85% | 4.45% | -13.1% | -3.55% | 28.8% |
| [CH3][Sb]1([Cl])[CH2]CCC[CH2]1 | 0.5% | 32.9% | 11.1% | -6.1% | 32% | 36.2% |
| Cn1cnnc1[N+](=O)[O-] | 1.75% | 5.85% | -11.4% | -1.1% | 3.25% | 15.7% |

Reference: PubChem BioAssay (NCI)
